Only some compounds are listed: those with a hit (about 3.3% of all), similar ones and a draw of the others.
Wnt bcat act: Wnt/beta-catenin pathway activators, primary screen, cell-based, plate reader, single point; Wnt/beta-catenin reporter cell assay, activator; activation, % at 9.35 µM; 300,000 compounds, 1.2% hits; in the data active = activation above about 30%, passing the limit was not always enough;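 note: 0% = neutral control wells and 100% = positive control wells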
MITF TRPM1 HTS: activators of MITF-driven TRPM1 promoter reporter, primary screen, cell-based, SK-MEL-5, luciferase, single point | SK-MEL-5 TRPM1-promoter luciferase, 24 h; % of positive control, neutral wells = 0 | activation, % at 12.5 µM | 300,000 compounds, 0.75% hits | AID 588334, 2011;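 active = mean activation of at least 80% with every replicate also reaching 80%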;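 note: 0% = neutral control wells and 100% = parthenolide positive control wells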
FXN GAA850 act: FXN promoter activators, primary screen, cell-based, luciferase luminescence, HEK293 lucGAA850; 360,000 compounds, 0.56% hits; HEK293 lucGAA850 FXN promoter luciferase reporter, 24 h; percent of 10 µM SAHA response; activation, % at 6 µM;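 active = activation above the average of all compounds screened plus 3 SD, cutoff fixed separately per campaign, cut at about 7.5% in these data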;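 note: 0% = DMSO wells and 100% = 10 µM SAHA wells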
esBAF inh: Bmi1 luciferase reporter increase in mESCs, primary screen, esBAF inhibitor project, mouse ES cells, Bmi1 luciferase knock-in, single point; 24 h; 100% = twice the neutral-well signal; reporter increase, % at 12.5 µM; 350,000 compounds, 2% hits; AID 602393, 2012; in the data active = activation above about 40%;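 note: 0% = median of the plate's neutral control wells and 100% = double that signal; a rise in the Bmi1 reporter signal indicates esBAF inhibition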
Statin myotox sup: suppressors of statin myotoxicity in C2C12 myotubes, primary screen, cell-based, single point, plate reader; C2C12 myotubes + simvastatin, ATP luminescence, 48 h; scaled: DMSO 0, geranylgeraniol control 100; 330,000 compounds, 0.78% hits; AID 602340, 2012; rescue of ATP level, % at 7.49 µM;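 active = mean ATP rescue above about 67%, or every replicate alone reaching that limit, limit read from the data, passing the limit was not always enough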;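 note: myotubes were challenged with 10 µM simvastatin during compound exposure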
An asterisk follows results filed as active; · = no result given.

SMILES	Wnt bcat act	MITF TRPM1 HTS	FXN GAA850 act	esBAF inh	Statin myotox sup
CCSc1nc2c(c(=O)n(C)c(=O)n2C)n1Cc1ccc(Cl)cc1	·	-8	1	8	34
C[C@@H]1CN([C@H](C)CO)C(=O)c2cc(NC(=O)CCC(F)(F)F)ccc2O[C@@H]1CN(C)Cc1ccc2c(c1)OCO2	·	·	·	-7	26
CCCc1cn(CC[C@H]2CC[C@@H](NC(=O)CCN3CCCCC3)[C@@H](CO)O2)nn1	·	·	·	-3	1
CCS(=O)(=O)N[C@H]1C=C[C@@H](CC(=O)N2CCCCC2)O[C@H]1CO	·	·	·	0	-4
COc1ccc(-c2c(C#Cc3ccsc3)c3ccccc3n2C)cc1	12	4	0	45*	-7
Cc1nn(-c2nc3ccccc3[nH]2)c(=O)c2ccccc12	-7	-96	-15	-86	-153
Cc1noc(C)c1NC(=O)Nc1ccc2c(c1)C(=O)N([C@H](C)CO)C[C@@H](C)[C@@H](CN(C)C(=O)Nc1ccc(F)cc1)O2	·	·	·	-2	13
O=C(N/C=C/c1ccccc1)c1ccccc1	41*	109*	1	·	·
CC(=O)Nc1ccc(NC(=O)COC(=O)c2c(C)nn(-c3ccccc3)c2C)cc1	-1	0	3	·	·
Cc1noc(C)c1S(=O)(=O)N(C)C[C@@H]1Oc2ccc(NS(=O)(=O)c3ccc(F)cc3)cc2C(=O)N([C@H](C)CO)C[C@@H]1C	·	·	·	-3	·
CC(=O)c1ccc(OCC(O)CN2CCN(CC(O)COc3ccc(C(C)=O)cc3)CC2)cc1 (stereo not given)	-3	5	-3	-3	109*
CC(=O)c1cccc(OCC(=O)Nc2cc(Cl)ccc2-n2cncn2)c1	0	84*	7	·	-13
CCNC(=O)C[C@H]1CC[C@@H]2[C@@H](COc3ccc(NC(=O)c4ccccc4)cc3C(=O)N2C)O1	·	·	·	-5	-3
CC(C)NC(=O)N(C)C[C@H]1Oc2cc(C#C[C@H](C)O)ccc2S(=O)(=O)N([C@@H](C)CO)C[C@@H]1C	·	·	·	-3	8
COCC#Cc1cnc2c(c1)C(=O)N([C@@H](C)CO)C[C@@H](C)[C@H](CN(C)S(C)(=O)=O)O2	·	·	·	8	7
Oc1ccccc1-c1cc(-c2ccccc2)n[nH]1	53*	52	5	18	0
COc1ccc(Cl)cc1NC(=O)c1cc(-c2ccccc2O)n[nH]1	·	1	4	·	·
COCCNC(=O)C[C@H]1CC[C@@H]2[C@H](COC[C@H](O)CN2C(=O)Nc2ccccc2OC)O1	·	·	·	0	-17
O=[N+]([O-])c1ccc2nc(-c3ccc(Cl)cc3)n(OCc3ccccc3)c2c1	65*	·	4	68*	-16
COc1ccc(CN(C)C[C@H]2OCCCC[C@@H](C)Oc3ccc(NC(=O)c4ccncc4)cc3C(=O)N([C@@H](C)CO)C[C@@H]2C)cc1	·	·	·	1	·
O=C(Nc1ccccc1)Nc1ccc2ccccc2c1	44*	92*	1	·	·
CCOC(=O)c1ccc2[nH]c(C)c(C)c2c1	·	36	5	59*	4
Cc1ccnc2nc(C(=O)OCC(=O)c3ccccc3)nn12	-3	8	0	·	112*
COc1cccc(/C=N/NC(=O)c2cccs2)c1	40*	·	5	25	0
COc1ccc(-c2oc3ccccc3c(=O)c2OC(C)=O)cc1	-4	46	7	75*	-6
SMILES	Wnt bcat act	MITF TRPM1 HTS	FXN GAA850 act	esBAF inh	Statin myotox sup
C[C@@H]1CN([C@@H](C)CO)C(=O)c2cc(NS(=O)(=O)c3ccc(F)cc3)ccc2O[C@@H]1CN(C)S(=O)(=O)c1cn(C)cn1	·	·	·	0	-8
CSc1ncc(C(=O)Nc2ccc(C(C)=O)cc2)c(C)n1	7	57	4	52*	2
S=C(NCCc1ccc(Cl)cc1)NC1CCCCC1	15	89*	5	63*	-21
CCOc1ccc(-c2c(C#N)c(N)nc3c2c(=O)n(C)c(=O)n3C)cc1OC	·	-10	0	3	84*
O=C(C[C@H]1CC[C@@H](NC(=O)C2CCC2)[C@H](CO)O1)NC1CCC1	·	·	·	4	-1
c1ccc2c(c1)oc1c(NCC3CCCO3)ncnc12 (stereo not given)	54*	17	2	38	17
CC(C)C[C@@H](CO)N(Cc1ccccc1)S(=O)(=O)N(Cc1ccccc1)[C@H](CO)CC(C)C	·	3	-7	0	126*
COc1ccccc1C(=O)N1C[C@@H]2[C@H](c3ccccc31)[C@@H](CO)N2C(=O)C1CCCC1	·	·	·	-3	-4
CNC[C@@H]1Oc2ccc(NS(=O)(=O)c3cccs3)cc2CC(=O)N([C@H](C)CO)C[C@H]1C	·	·	·	-5	-8
C#CCOC(=O)CCCC(=O)Nc1ccccc1OC	50*	1	0	0	-9
CCNC(=O)C[C@@H]1CC[C@H](NC(=O)C2CCC2)[C@H](CO)O1	·	·	·	5	-2
CC(C(=O)NC(=O)NCc1ccccc1)N1C(=O)c2ccccc2C1=O (stereo not given)	-4	7	2	-8	96*
CCOC(=O)c1cnc(SCC(=O)c2ccccc2)nc1N	·	97*	4	16	-5
C[C@@H]1CN([C@@H](C)CO)C(=O)Cc2cc(NS(=O)(=O)c3cccs3)ccc2O[C@@H]1CN(C)Cc1ccc(Oc2ccccc2)cc1	·	·	·	1	25
CC(=O)c1c(C)[nH]c(C(=O)Nc2ccc(C)c(C)c2)c1C	55*	·	2	85*	2
O=C(Nc1ccc(NC(=O)c2cc3ccccc3o2)cc1)c1ccco1	0	6	0	0	-9
CC(=O)Nc1ccc(-c2nnc(SCC(=O)Nc3ccc4c(c3)oc3ccccc34)n2C)cc1	27	·	5	53*	1
CS(=O)(=O)N(CC(=O)Nc1c(F)cccc1F)c1ccc(C23CC4CC(CC(C4)C2)C3)cc1	·	-6	5	0	2
CCOC(=O)CNC(=S)N(Cc1ccccc1F)C1CCCCC1	0	0	2	-1	0
Cc1c(C)c2ccc(OCC(=O)N(C)C)c(C)c2oc1=O	·	16	1	1	98*
Cc1noc(C)c1-c1csc(N2CCC(C(N)=O)CC2)n1	22	48	5	74*	2
O=C(Nc1ccccc1N1CCOCC1)c1ccc2ccccc2c1	5	-13	1	55*	2
Cc1cc(C)c2nc(N3CCN(C(=O)c4cccs4)CC3)sc2c1	2	2	2	·	·
Nc1c2c(=O)oc(-c3ccccc3)cc2nn1-c1ccccc1	·	·	1	70*	6
Cc1ccc(C(=O)NNC(=O)c2cccc(C)c2)cc1	·	41	3	41*	3
COC(=O)CCN(C(=O)c1ccc(Cl)c([N+](=O)[O-])c1)c1ccccn1	33*	-20	0	·	·
CCCc1c(C)c2cccc(C)c2[nH]c1=O	·	12	2	5	-2
